# According to PubChem BioAssay AID1053 (University of Pittsburgh Molecular Library Screening Center, 2008):
# Calls of active or inactive are those of the source. The rule behind the calls is not given here.
# Target: Serine/threonine-protein kinase PLK1 (Homo sapiens) (UniProt P53350)
# Test: Plk1 polo box domain binding inhibitors, SAR follow-up, biochemical, fluorescence polarization, purchased analogs (AID 1053)
# Conditions: Plk1 PBD fluorescence polarization peptide binding; at 20 µM; hits give high values
# Serine/threonine-protein kinase PLK1 (Homo sapiens), sequence (P53350 whole entry, looked up, the tested form may be a part): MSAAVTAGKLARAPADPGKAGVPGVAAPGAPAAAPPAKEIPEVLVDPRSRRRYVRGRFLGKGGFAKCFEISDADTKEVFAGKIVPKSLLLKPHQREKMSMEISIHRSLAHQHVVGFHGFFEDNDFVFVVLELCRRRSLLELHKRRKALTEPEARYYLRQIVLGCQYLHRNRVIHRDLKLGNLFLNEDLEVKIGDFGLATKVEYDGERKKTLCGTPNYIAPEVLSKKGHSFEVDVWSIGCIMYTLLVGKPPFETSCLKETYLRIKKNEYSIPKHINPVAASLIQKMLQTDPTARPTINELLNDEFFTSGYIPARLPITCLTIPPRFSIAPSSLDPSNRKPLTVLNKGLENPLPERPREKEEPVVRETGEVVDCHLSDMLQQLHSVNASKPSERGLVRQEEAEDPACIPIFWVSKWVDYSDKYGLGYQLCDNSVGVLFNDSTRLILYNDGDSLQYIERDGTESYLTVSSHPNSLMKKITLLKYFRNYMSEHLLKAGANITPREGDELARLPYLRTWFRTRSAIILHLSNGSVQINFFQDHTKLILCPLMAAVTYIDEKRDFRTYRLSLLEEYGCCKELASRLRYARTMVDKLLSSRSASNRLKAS
row,Structure (SMILES),inhibition
1,CC(=O)N(/N=C1\Sc2ccccc2C1=O)c1ccccc1I,-47.1% (inactive)
2,CCOC(=O)c1ccc(NC(=O)C2C3CCC(C3)C2C(=O)O)cc1 (configuration not stated),-61.5% (inactive)
3,CCn1nc(-c2ccc(C(F)(F)F)cc2)nc2c(=O)n(C)c(=O)nc1-2,10.8% (inactive)
4,CC(=O)N(/N=C1\Sc2ccccc2C1=O)c1ccc(C)cc1C,29.2% (inactive)
5,CC(=O)N(/N=C1\Sc2ccccc2C1=O)c1ccccc1[N+](=O)[O-],32% (inactive)
6,Cn1nc(-c2ccc([N+](=O)[O-])cc2)nc2c(=O)n(C)c(=O)nc1-2,31.6% (inactive)
7,CCOC(=O)c1ccc(NC(=O)C2C3C=CC(C3)C2(C)C(=O)O)cc1 (configuration not stated),-56.5% (inactive)
8,CC(=O)Oc1c(Cl)c(N2CCOCC2)c(OC(C)=O)c2ccccc12,-39.3% (inactive)
9,CCn1nc(-c2ccc(C)cc2)nc2c(=O)n(C)c(=O)nc1-2,16.7% (inactive)
10,COc1ccccc1N(/N=C1\Sc2ccccc2C1=O)C(C)=O,6.58% (inactive)
11,CC(=O)N(CN1C(=O)c2ccc(Br)cc2C1=O)c1ccc(Cl)cc1,-43% (inactive)
12,CCOC(=O)c1ccc(NC(=O)C2Oc3ccccc3OC2C)cc1 (configuration not stated),-28.8% (inactive)
13,CCN(CC)CCOC(=O)c1ccc(N=Cc2c(O)n(C)c(=O)[nH]c2=O)cc1,-180% (inactive)
14,CC(=O)N(CN1C(=O)c2ccc([N+](=O)[O-])cc2C1=O)c1ccc(Oc2ccccc2)cc1,-28.5% (inactive)
15,CCOC(=O)c1ccc(NC(=O)C23CC4CC(CC(C4)C2)C3)cc1,-35.4% (inactive)
16,CCCCCCC(=O)N(CN1C(=O)c2ccccc2C1=O)c1ccccc1OC,-57.6% (inactive)
17,CCn1c(N/C(O)=C/C(O)(C(F)(F)F)C(F)(F)F)nc2ccccc21,-49.9% (inactive)
18,CCOC(=O)c1ccc(NC(=O)C2Cc3ccccc3C(=O)O2)cc1 (configuration not stated),-59.4% (inactive)
19,CC(=O)N(/N=C1\Sc2ccccc2C1=O)c1cc(C)ccc1C,33% (inactive)

row,Structure (SMILES),inhibition
1,COc1ccc(N(/C=C2\Sc3ccccc3C2=O)C(C)=O)cc1,-312% (inactive)
2,Cn1c(=O)c2nc(-c3ccccc3)c(-c3ccccc3)nc2n(C)c1=O,-30.5% (inactive)
3,CCCCCCC(=O)N(CN1C(=O)c2ccccc2C1=O)c1ccccc1,-23.4% (inactive)
4,CCOC(=O)c1ccc(N=Cc2c(O)n(Cc3ccccc3Cl)c(=O)[nH]c2=O)cc1,-73.2% (inactive)
5,CCOC(=O)N1CCN(c2cc3nccnc3cc2F)CC1,-52.1% (inactive)
6,CCOC(=O)c1ccc(NC(=O)c2cc(C)cc(C)c2)cc1,-13.8% (inactive)
7,CN(C)c1ccc(-c2nnc3c(n2)c(=O)n(C)c(=O)n3C)cc1,-22% (inactive)
8,O=C(COC(=O)c1ccc(NC(=O)c2ccc([N+](=O)[O-])cc2)cc1)c1ccccc1,61.8% (active)
9,CCn1nc(-c2ccccc2Br)nc2c(=O)n(C)c(=O)nc1-2,34.5% (inactive)
10,CC(OC(=O)c1ccc(NC(=O)c2ccc(Br)cc2)cc1)C(=O)c1ccccc1 (configuration not stated),0.95% (inactive)
11,CCOC(=O)c1ccc(N=Cc2c(O)n(C3CCCCC3)c(=O)n(C3CCCCC3)c2=O)cc1,13.1% (inactive)
12,CC(=O)N(CN1C(=O)c2ccccc2C1=O)c1cccc(C)c1,-35.8% (inactive)
13,CCOC(=O)c1ccc(N=Cc2c(O)n(Cc3cccs3)c(=O)[nH]c2=O)cc1,-25.6% (inactive)
14,CC(=O)N(/N=C1\Sc2ccccc2C1=O)c1ccc(Br)cc1,34.2% (inactive)
15,CC(=O)N(CN1C(=O)c2ccccc2C1=O)c1ccc2ccccc2c1,-49.2% (inactive)
16,CCOC(=O)c1ccc(NC(=O)c2ccc(Cl)c(Cl)c2)cc1,6.96% (inactive)
17,CCOC(=O)c1ccc(N=Cc2c(O)n(CC)c(=O)[nH]c2=O)cc1,-76.6% (inactive)
18,CCOC(=O)c1ccc(NC(=O)C2CC(=O)N=C(N)S2)cc1 (configuration not stated),-67.2% (inactive)
